# Assay outcomes deposited in PubChem BioAssay by National Center for Advancing Translational Sciences (NCATS).
# Sm TGR block = inhibitors of Schistosoma mansoni thioredoxin glutathione reductase. Potency, µM (highest dose often 114 µM), for the others: at the highest dose activity change, negative = inhibition, usual class: inhibitors. purified TGR, DTNB reduction, TNB absorbance 405 nm. actives 3% (n = 360,000). Q962Y6; also: % is scaled to controls: 0 for no effect and ±100 for the full control effect; nearly all actives have a fitted effect of over 60% in size
#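 First, TGR (20 nM dispensed) and NADPH were mixed with compound. Second, a 15 min room-temperature incubation followed. Third, further NADPH and then DTNB were added to start the reaction. Finally, TNB absorbance was monitored kinetically.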
# Pf growth 96h = P. falciparum growth inhibition at 96 hour, primary screen for plastid delayed-death inhibitors; P. falciparum luciferase reporter growth, 96 h; Potency, µM (series often up to 28.7 µM), inactives show top-dose activity change, negative = inhibition, actives largely listed as inhibitors; actives 6.9% (n = 320,000); also: % is scaled to controls: 0 for no effect and ±100 for the full control effect
#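 96 h incubation, 37 C, 5% CO2, of luciferase-reporter P. falciparum-infected RBCs (2% hematocrit, 0.05% parasitemia final) with test compounds; endpoint luminescence.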
# SARS PLP yeast = inhibitors of SARS-CoV papain-like protease in yeast | S. cerevisiae expressing SARS-CoV PLpro, growth rescue | Potency, µM (highest dose often 32.9 µM), without a hit: at the top dose activity, positive = growth rescue, most hits filed as activators | actives 0.19% (n = 330,000) | AID 485353; calls by dose curve; also: 0% is about no effect; nearly all actives have a fitted effect of over 55% in size
# Pf growth 48h = inhibits P. falciparum growth in the first generation, 48 h. P. falciparum luciferase growth in erythrocytes, 48 h. Potency, µM (highest dose often 28.7 µM), inactives show at the top dose activity change, negative = inhibition, usual class: inhibitors. actives 5.9% (n = 310,000). AID 504832; also: % is scaled to controls: 0 for no effect and ±100 for the full control effect
#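 Erythrocytes infected with P. falciparum carrying an integrated firefly luciferase reporter (2% hematocrit, 0.1% parasitemia final) were exposed to compounds in RPMI 1640 with 0.5% Albumax at 37 C, 5% CO2. Growth inhibition was scored as reduced luminescence.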
# Active calls of the source: *; ? = inconclusive; nt = not tested or not shown; [ ] = dose if it differs, or a comment. Most compounds without a hit are left out; they make up all but 12% or so of the library. Unless noted, calls follow the shape of the dose curve; as a rule, active = well fitted curve in the direction sought with a large enough effect; inconclusive = small, poorly fitted or top-dose-only effect, or another doubt; inactive = no such curve, though single readings can be large; an effect the other way counts as inactive or inconclusive. Potency is read from the fitted curve at half-maximal effect.
SMILES,Sm TGR block,Pf growth 96h,SARS PLP yeast,Pf growth 48h
Cc1ccc2c(c1)-c1c(cnc3cc(-c4ccc(F)cc4)nn13)CO2,-2%,nt,nt,nt
CC1CCCCN1C(=O)CCc1nnc(Cc2c[nH]c3ccccc23)o1 (stereo unspecified),35µM*,?,-1%,-1%
COc1ccccc1NCc1cccn1-c1nnc(N2CCOCC2)s1,-8%,nt,nt,nt
COc1cccc(-n2c(=O)c3c(C)c(C(=O)N(C)C)sc3n(CC(=O)Nc3ccc(C)cc3Cl)c2=O)c1,-1%,nt,nt,nt
CCOc1ccc(S(=O)(=O)N2CCOCC2)cc1NC(=O)C1CSC2(C)CCC(=O)N12 (stereo unspecified),5%,-5%,4%,-7%
CC1=NOC(=O)/C1=C/c1ccc(O)c(Cl)c1,-19%,?,-1%,4%[0.00184 µM]
O=S(=O)(NCc1cccnc1)c1ccc2c(c1)OCCO2,3%,13µM*,18%,2%
N#Cc1ccccc1OCC(=O)N(C1CCCCC1)C1CCS(=O)(=O)C1 (stereo unspecified),2%,0%,-6%,-1%
NS(=O)(=O)c1ccc(NC(=S)Nc2cc(Cl)c(Cl)cc2Cl)cc1,32µM*,33%,3%,-7%
CC(C)(C)Sc1ccc2nc3c(n2c1)CCCC3,2%,?,?,12µM*
CCOc1ccccc1NC(=O)CN1C(=O)C(=O)N(Cc2ccco2)C1=O,-17%,0%,1%,12µM*
O=C(NCCc1nc2ccccc2n1Cc1ccccc1F)c1ccc(F)cc1,-3%,nt,nt,nt
COc1ccc(C(=O)c2c(C)n(CCN3CCOCC3)c3ccccc23)cc1,nt,12µM*,nt,-15%
O=C(O)C(Cc1ccccc1)N1C(=O)c2ccccc2C1=O (stereo unspecified),15%,15µM*,0%,nt
Nc1cccc2nsnc12,35µM*,10%,0%,14%
CCOC(=O)c1c(NC(=O)C(C)Sc2cccc[n+]2[O-])sc2c1CCN(Cc1ccccc1)C2 (stereo unspecified),-4%,5.2µM*,10%,9.3µM*
COc1ccc(/C=C2/S/C(=N/S(=O)(=O)Cc3ccccc3)NC2=O)cc1OC,-4%,12µM*,1%,?
O=C(C1CCC1)N1CCCc2cc(S(=O)(=O)Nc3ccc(F)cc3)ccc21,-5%,nt,nt,nt
CCN(CC)c1ccc(NC(=O)c2cc(CN3CCCC3)on2)c(C)c1,4%,nt,nt,nt
CN(C)/C=C(\C(=O)c1ccccc1)c1nnnn1-c1ccccc1,-2%,10%,2%,11%
C/C(=N\NC(=O)c1cccc(S(=O)(=O)N2CCCC2)c1)c1ccc(OCC(=O)N(C)C)cc1,0%,-15%,4%,-4%
CNC(=O)c1cccc(NC(=O)c2ccccc2OCc2ccccc2)c1,-12%,-23%,-2%,-5%
C=CCNC(=O)c1onc(CSc2ccc(F)cc2)c1C(=O)NCC=C,9%,-60%,3%,?
CNC(=S)Nc1ccc(Cc2ccncc2)cc1,40µM*,16%,1%,0%
O=C(/C=C/c1ccccc1Cl)Nc1ccccc1,11%,73%,-6%,228%
SMILES,Sm TGR block,Pf growth 96h,SARS PLP yeast,Pf growth 48h
CCSc1ccc(-c2nn(-c3ccccc3)cc2/C=C(/C#N)C(=O)NCCCOC)cc1,-4%,?,9%,1.9µM*
NC(=O)C1CCN(S(=O)(=O)c2cc3c(cc2Cl)NC(=O)CO3)CC1,15%,nt,nt,nt
CCn1c(Cc2ccccc2)nnc1SCC(=O)Nc1ccccc1N1CCOCC1,0%,3.3µM*,2%,?
CCCCCCC(=O)N(O)C1CC(=O)N(Cc2ccccc2)C1=O (stereo unspecified),?,nt,-22%,5.9µM*
O=c1cc(O)c2c(=O)n(Cc3ccccc3)c3ccccc3c2o1,-11%,?,-4%,8.3µM*
COc1cccc(CNc2cc(C)ccn2)c1O,22µM*,?,3%,-22%
C=CCN(c1ccccc1OC)S(=O)(=O)c1cccc(C(=O)OCC(=O)N2CCOCC2)c1,nt,nt,3%,nt
COc1cccc(C(=O)CC(C#N)c2ccc(F)cc2)c1 (stereo unspecified),4%,-11%,-1%,?
Cc1ccccc1C1=NCC(=O)N(CC(=O)N2CCCCC2)c2sc(C)c(C)c21,-13%,13µM*,0%,?
CCCc1nc2ccccc2c(=O)n1/N=C/c1ccc(O)cc1,-8%,?,0%,12µM*
CCOC(=O)c1ccc(N2C(=O)CC(Sc3nnc(C)s3)C2=O)cc1 (stereo unspecified),4.5µM*,20%,-38%,22%
Cc1ccc(C(=O)c2sc(Nc3ccc(F)cc3)nc2N)c(C)c1,-14%,nt,nt,nt
Cc1ccc(S(=O)(=O)N[C@@H](CO)C(=O)N[C@@H](Cc2ccc(O)cc2)C(=O)O)cc1,-1%,35%,1%,9%
CCOc1ccc(CC2S/C(=N/c3ccccn3)NC2=O)cc1 (stereo unspecified),-6%,80%,2%,15µM*
COc1cccc(C(=O)Nc2ccccc2NC(=O)c2cccc(OC)c2)c1,6%,15µM*,1%,29%
COc1ccc2oc(C(=O)OCC(=O)Nc3cc(S(=O)(=O)N4CCOCC4)ccc3OC)c(C)c2c1,-2%,31%,0%,8%
CC(C)n1c(=NC(=O)c2ccco2)c(C#N)cc2c(=O)n3ccccc3cc21,45µM*,?,7%,-12%
CC1CCCCC1NC(=O)c1c(O)nc2ccccn2c1=O (stereo unspecified),-8%,5.2µM*,-1%,5.2µM*
O=c1ccc2cc3c([nH]c4ccc(Br)cc43)oc-2c1O,56µM*,26%,-1%,9%
Cc1ccccc1-n1nc2c(c1NC(=O)c1ccc3c(c1)OCO3)CS(=O)(=O)C2,-20%,-11%,3%,0%
CC(=O)Nc1ccc(S(=O)(=O)N2CCc3c(Cl)cccc3C2)cc1,-4%,15µM*,?,nt
CC(C)(C)C(=O)NC(=S)NNC(=O)C(c1ccccc1)c1ccccc1,nt,?,-2%,13µM*
CC(C(=O)NCc1ccccc1)n1ccc2cc(S(=O)(=O)N3CCCC3)ccc21 (stereo unspecified),-7%,nt,nt,nt
COC(=O)C1=C(C)N=c2s/c(=C/c3ccoc3)c(=O)n2C1c1ccccc1 (stereo unspecified),?,70%,nt,?
Cc1c(C(=O)O)sc(=S)n1-c1ccc(Cl)cc1,9%,-5%,1%,-9%
CC(=O)N1CCN(c2ccc(S(=O)(=O)NCCN(C(C)C)C(C)C)cc2[N+](=O)[O-])CC1,5%,2%,-1%,-1%
CCOC(=O)N1CCN(CCC(=O)Nc2ccc(F)c(F)c2)CC1,9%,15µM*,-3%,?
O=C(NCCCNC(=O)c1ccco1)c1ccc(F)cc1,-9%,16%,0%,6%
CCOc1ccc2nc(NC(=O)c3cc(=O)c4cc(C)cc(C)c4o3)sc2c1,6%,nt,nt,nt
CN(C(=O)COc1ccc(-c2nnco2)cc1)C1CCS(=O)(=O)C1 (stereo unspecified),3%,19%,4%,-1%
